Among the data in the supplement of paper PMC6555819 are PBM binding z-score values, retold here.

Common to all, as to assay: PBM binding z-score (relative to random genomic background probes); higher = stronger binding; sequences stand for … in GC…GCGATTGACAGCGTAGAATGAAGG
In test [1] the test system is FXR:RXRa (NR concentration 270 nM, RXRa partner concentration 90 nM). The gist of the method:
(§1)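 Binding buffer was PBS pH 7.4 with 2% milk, 0.02% Triton X-100, 1 mM DTT, 0.2 mg/mL BSA and 0.4 mg/ml salmon testes DNA. In it, ligand-free nuclear receptor dimers were incubated 1 h on custom Agilent 4×180K protein-binding microarrays carrying double-stranded probes. Antibodies against each partner (one per run) detected binding, and z-scores were calculated against random background probes after regression normalization of scanned fluorescence.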

The subject of test [2] is LXRa:RXRa (NR concentration 270 nM, RXRa partner concentration 90 nM). The procedure, abridged:
as §1

The test system of test [3] is LXRa homodimer (NR concentration 270 nM). The gist of the method:
as §1

Test [4] has as its system LXRb:RXRa (NR concentration 270 nM, RXRa partner concentration 90 nM). The procedure, abridged:
as §1

Test [5] concerns LXRb homodimer (NR concentration 270 nM). The gist of the method:
as §1

For test [6], the system named is PPARa:RXRa (NR concentration 270 nM, RXRa partner concentration 90 nM). The procedure, abridged: as §1
Test [7] deals with PPARg:RXRa (NR concentration 180 nM, RXRa partner concentration 90 nM). The gist of the method: as §1
In test [8] the test system is PPARg:RXRa 270nM:90nM, anti-RXR (NR concentration 270 nM, RXRa partner concentration 90 nM). The gist of the method: as §1
The subject of test [9] is PPARg:RXRa 30nM:10nM, anti-RXR (NR concentration 30 nM, RXRa partner concentration 10 nM). The procedure, abridged:
as §1

For test [10], the system named is PPARg:RXRa 90nM:30nM, anti-RXR (NR concentration 90 nM, RXRa partner concentration 30 nM). The procedure, abridged: as §1
Test [11] deals with PPARg:RXRa DBDmut IVT, anti-RXR (DBD mutation: RXRa K156A/R161A, NR concentration 270 nM, RXRa partner concentration 90 nM). The procedure, abridged:
as §1

For test [12], the system named is PPARg:RXRa IVT, anti-PPARg (NR concentration 270 nM, RXRa partner concentration 90 nM). The procedure, abridged: as §1
Test [13] relates to PPARg DBDmut:RXRa IVT, anti-PPARg (DBD mutation: PPARg1 K132A/R137A, NR concentration 270 nM, RXRa partner concentration 90 nM). The gist of the method:
as §1

For test [14], the system named is PPARg DBDmut IVT, anti-PPARg (DBD mutation: PPARg1 K132A/R137A, NR concentration 270 nM). The procedure, abridged:
as §1

For test [15], the system named is PPARg homodimer (NR concentration 180 nM). The procedure, abridged:
as §1

Test [16] deals with PXR:RXRa (NR concentration 270 nM, RXRa partner concentration 90 nM). The procedure, abridged:
as §1

The subject of test [17] is PXR homodimer (NR concentration 270 nM). The gist of the method: as §1
Test [18] has as its system RARa:RXR (NR concentration 270 nM, RXRa partner concentration 90 nM). The gist of the method:
as §1

Test [19] concerns RARa homodimer (NR concentration 270 nM). The gist of the method:
as §1

Test [20] relates to RARb:RXRa (NR concentration 270 nM, RXRa partner concentration 90 nM). The procedure, abridged: as §1

As to TAGGCTAGGTCATGGGCCAGTATACCACGCGAAC, the PBM binding z-score is 4.91 in test [1]; 3.13 in test [2]; 0.324 in test [3]; 2.18 in test [4]; -0.308 in test [5]; 4.03 in test [6]. In addition, the PBM binding z-score in [7] came out at 4.36; in test [8] it was 4.24; in test [9], 1.3; in [10] it was 3.18; in test [11], 2; in [12], 3.61. The PBM binding z-score in test [13] was 1.69; in test [14], -0.653; in [15], 3.07; in test [16], 1.42; in test [17] it was -0.616; in test [18], 2.78. For the same sequence, the PBM binding z-score in test [19] is 0.534; in test [20] it was 4.04.

Turning to GTAGCAAGGTGAATAGGTCGTTGATGAGTAGGCG, the PBM binding z-score in test [1] was 0.435; in [2], 0.286; in [3], -0.884; in test [4], 0.119; in test [5], -1.35; in test [6], 2.05. The PBM binding z-score in test [7] amounted to 0.986; in [8], 1.48; in [9], 0.12; in test [10], 0.807; in test [11] it was 1.19; in [12], 1.9. The PBM binding z-score in [13] was -0.625; in test [14], -1.04; in test [15] it was 0.211; in [16] it was 0.451; in test [17], -0.13; in test [18], 1.08. The values for the PBM binding z-score in test [19] and in [20] were -0.0167 and 1.74, respectively.

For the sequence GATACAGGGTCAAGGCCAGTGTACGCGTATTGAT, the PBM binding z-score in test [1] was 6.59; in test [2], 4.26; in test [3] it was -0.145; in test [4] it was 3.52; in [5], -0.211; in test [6], 5.6. The PBM binding z-score in [7] is 5.69; in [8], 5.76; in [9] it was 2.44; in [10], 4.1; in test [11] it was 2.53; in [12], 3.95. Besides, the PBM binding z-score in test [13] is 0.493; in test [14], -0.124; in [15], 2.17; in test [16], 3.97; in [17], 0.209; in test [18], 4.47. Further, the PBM binding z-score in test [19] amounted to 0.237; in [20] it was 4.41.

Regarding GGAACGAGGGCAAAGTTGATAGCTTCTGTCGACG, the PBM binding z-score in [1] was 1.24; in test [2] it was 0.709; in test [3] it was -0.752; in [4] it was 0.608; in test [5] it was -0.484; in test [6] it was 3.85. The PBM binding z-score in test [7] was 6.78; in [8], 6.83; in test [9], 5.74; in test [10], 7.17; in [11], 4.1; in test [12], 4.11. The PBM binding z-score in test [13] turned out to be 0.574; in test [14], 0.0846; in [15], 0.712; in [16], 0.96; in [17], 0.104; in test [18], 1.34. For the same sequence, the results for the PBM binding z-score in [19] and in [20] were -0.449 and 2.14, respectively.

CGAACTAGGTCATTGACAGAACAGTGAATAGTAA: the PBM binding z-score in [1] was found to be 4.26; in test [2], 2.84; in test [3], 0.516; in test [4], 2; in [5] it was 0.18; in test [6], 4.66. For the same sequence, the PBM binding z-score was 7.52 in test [7]; 6.34 in [8]; 4.05 in [9]; 5.58 in [10]; 7.82 in test [11]; 8.32 in [12]. Moreover, the PBM binding z-score in test [13] was 1.7; in test [14] it was 2.64; in test [15], 1.37; in [16], 1.39; in test [17], -0.216; in test [18], 1.99. The PBM binding z-score stood at 0.356 in test [19] and 3.56 in [20].

On to ATCTCTAGGTAAAGATAGTTCAGTGATTGCAAAT, for which the PBM binding z-score in test [1] was determined as 0.768; in [2], 3.86; in [3], 0.679; in test [4], 1.04; in test [5] it was 0.794; in [6], 0.72. Further, the PBM binding z-score in test [7] came to 0.511; in [8], 0.72; in test [9] it was 0.406; in test [10] it was 0.607; in [11], 2.16; in test [12], 1.82. In addition, the PBM binding z-score in test [13] came out at 0.778; in test [14] it was 1.85; in test [15] it was 1.19; in test [16] it was 1.38; in [17] it was 0.822; in [18] it was 0.722. Further, the PBM binding z-score in test [19] amounted to 1.29; in test [20] it was 0.865.

GCTATTAATTGAAAGGGCAACCGAATGATTCTCG: the PBM binding z-score in test [1] was 0.000102; in test [2], 0.439; in test [3], 1.02; in test [4], 0.408; in test [5] it was -0.192; in [6], 1.08. Moreover, the PBM binding z-score was 0.608 in test [7]; 0.921 in test [8]; -0.0129 in test [9]; 0.592 in [10]; 0.162 in [11]; 0.122 in test [12]. Also, the PBM binding z-score is -0.051 in test [13]; -0.0832 in test [14]; 1.66 in [15]; 0.52 in test [16]; 1.04 in [17]; 0.517 in [18]. For the same sequence, the PBM binding z-score in test [19] was 2.31; in test [20], 2.02.
